{"source": "ChEMBL document CHEMBL3988442", "about": "“University of Dundee, Small-Polar-MMV Screening Library” (2021)", "note": "In all, about 48,000 compounds went through this assay and about 13,000 (27%) showed an effect of 50% or more. Some of the results follow."}
{"test_system": "Wolbachia pipientis", "assay": "Anti-Wolbachia Cell-Based Screen", "type": "functional", "parameters": "scale not given: in the data most compounds retested in dose-response had high values", "conditions": "5 µM", "units": {"Percent Effect": "%"}}
{"smiles": "c1ccc(-c2noc(CNC3CCc4ncnn4C3)n2)nc1", "note": "(stereo not drawn)", "Percent Effect": 0.9775}
{"smiles": "C[C@@H]1CN(C2CCCCC2)CC[C@@]1(O)C1CCOCC1", "Percent Effect": 98.71}
{"smiles": "c1ccc(-c2nc3c(c(NCc4n[nH]c5c4CCC5)n2)CCNC3)cc1", "Percent Effect": -30.21}
{"smiles": "O=C(c1cccnc1)N1CCOC(CCCc2ccccc2)C1", "note": "(stereo not drawn)", "Percent Effect": 4.666}
{"smiles": "O=C(NCCO)c1coc(CN2CCN(c3ccccc3F)CC2)n1", "Percent Effect": 7.764}
{"smiles": "CCC(CC#N)n1ccc(C(F)(F)F)n1", "note": "(stereo not drawn)", "Percent Effect": 100.1}
{"smiles": "Cc1noc(CN(C)C(=O)CCn2cnc3ccccc32)n1", "Percent Effect": -9.657}
{"smiles": "Cc1nc(CC(=O)N2CCCN(c3ccc(F)cc3)CC2)cs1", "Percent Effect": 6.987}
{"smiles": "CCCc1nnc(NC(=O)NC(C)Cn2cccn2)s1", "note": "(stereo not drawn)", "Percent Effect": 106.7}
{"smiles": "CC(C#N)CN(C)C(=O)CCNC(=O)C(C)(C)C", "note": "(stereo not drawn)", "Percent Effect": 107.7}
{"smiles": "CCc1c(NCc2ccc(F)cc2)cnn1CC(C)C", "Percent Effect": 0.9512}
{"smiles": "O=C(O)C(F)(F)F.O=C1NC2(CCN(c3ncccn3)CC2)CC1c1cccnc1", "note": "(stereo not drawn)", "Percent Effect": -4.388}
{"smiles": "CC(C)(C)N1CC(C(=O)NCc2noc(Cc3ccccc3)n2)CC1=O", "note": "(stereo not drawn)", "Percent Effect": -0.1463}
{"smiles": "CC(C)(C)OC(=O)NC1(c2noc(-c3ccco3)n2)CCC1", "Percent Effect": -13.08}
{"smiles": "CN(Cc1ccc2nonc2c1)C(=O)CCc1cc2n(n1)CCCNC2", "Percent Effect": -9.744}
{"smiles": "CN(C)CCOCC1CN(C(=O)[C@H]2CCCO2)Cc2ccnn2C1", "note": "(stereo partly drawn)", "Percent Effect": -10.91}
{"smiles": "CC(NC(=O)Nc1cc(F)ccc1N1CCCCC1)c1nncn1C", "note": "(stereo not drawn)", "Percent Effect": -5.475}
{"smiles": "CCn1c(CN(C)C)nnc1C1CCN(c2nccc(NC)n2)CC1", "Percent Effect": -2.442}
{"smiles": "CC(=O)N1CCN(C(=O)c2c(Cl)c3ccccc3n2C)CC1", "Percent Effect": 8.743}
{"smiles": "Cn1cc(CNS(=O)(=O)c2cc(F)ccc2F)cn1", "Percent Effect": -25.59}
{"smiles": "COc1cc(F)c(CN2CC[C@@](O)(C3CC3)[C@H](C)C2)cc1OC", "Percent Effect": 9.055}
{"smiles": "Cn1cc(CCN2CCOC(CNc3cccnn3)C2)cn1", "note": "(stereo not drawn)", "Percent Effect": 102.6}
{"smiles": "O=C(CN(Cc1cccs1)c1ccc(F)cc1)NC1CCOCC1", "Percent Effect": -0.05044}
{"smiles": "CN(C)S(=O)(=O)N1CCC(C)(c2ncc(C(N)=O)s2)CC1", "Percent Effect": 173.8}
{"smiles": "CCCc1cc(C(=O)NCCN2C(=O)c3ccccc3C2=O)[nH]n1", "Percent Effect": -4.22}
{"smiles": "COc1ccc([C@@H]2CN(Cc3ccncc3)C[C@H]2N(C)C)cc1", "Percent Effect": 115.9}
{"smiles": "O=C(Cn1cnc(-c2ccccc2)cc1=O)Nc1ccncc1", "Percent Effect": 13.41}
{"smiles": "CC(=O)NCCc1ncnn1-c1ccc(F)c(Cl)c1", "Percent Effect": -4.574}
{"smiles": "COC(=O)[C@@H]1CN(C(=O)NC(C)C)CCN1S(=O)(=O)c1ccccc1", "Percent Effect": -0.3484}
{"smiles": "CCCC(=O)N(C)Cc1cccc(OC(C)C)c1", "Percent Effect": 0.3075}
{"smiles": "O=C(c1sccc1C1CC1)N1CCN(Cc2cscn2)CC1", "Percent Effect": 132.1}
{"smiles": "O=C(O)C(F)(F)F.O=C1COC2(CCN(CC3CC3)CC2)CN1c1ccccc1", "Percent Effect": -2.17}
{"smiles": "CC(O)CN1CCC(CNCc2cccc(OC(C)C)c2)CC1", "note": "(stereo not drawn)", "Percent Effect": -7.306}
{"smiles": "O=C(O)C1(Oc2ccc3ccccc3c2)CCN(c2ccncc2)CC1", "Percent Effect": -19.78}
{"smiles": "CNC(=O)c1cccc(CN2CCC(N(C)Cc3ncc(C)o3)C2)c1", "note": "(stereo not drawn)", "Percent Effect": 18.32}
{"smiles": "COCc1cc(CN(C)C(=O)CCC(=O)Nc2cc(C)ccc2F)n[nH]1", "Percent Effect": -13.49}
{"smiles": "Cc1nc(Cn2cncc(Br)c2=O)no1", "Percent Effect": 4.078}
{"smiles": "Cc1cnc(C(=O)Nc2cc(F)ccc2OCC2CCCO2)cn1", "note": "(stereo not drawn)", "Percent Effect": -2.263}
{"smiles": "CC(CNC(=O)N1CCN(Cc2ccon2)CC1)Cc1cccs1", "note": "(stereo not drawn)", "Percent Effect": -18.64}
{"smiles": "CC(C)c1noc(C(C)N2CCN(CCCN3CCCC3=O)CC2)n1", "note": "(stereo not drawn)", "Percent Effect": 113.6}
{"smiles": "COC(=O)c1cccn1C1CCN(CCN2C(=O)CCC2=O)CC1", "Percent Effect": 85.14}
{"smiles": "O[C@@H]1CN(Cc2cccnc2)C[C@H]1Oc1ccccc1", "Percent Effect": 103.4}
{"smiles": "CC(=O)c1c[nH]c(C(=O)N2CCN(C(C(N)=O)c3ccccc3)CC2)c1", "note": "(stereo not drawn)", "Percent Effect": -4.109}
{"smiles": "O=C(NCCNc1ccc(C(F)(F)F)cn1)c1ccc(F)cc1Cl", "Percent Effect": 145.5}
{"smiles": "Cc1ccc(N2CCCC(NCCCS(C)(=O)=O)C2)nn1", "note": "(stereo not drawn)", "Percent Effect": 0.9171}
{"smiles": "CC(C)CN1CCc2[nH]cnc2C12CCN(C(=O)c1ccccn1)CC2", "Percent Effect": 2.853}
{"smiles": "CC1=Nc2c(c(=O)[nH]n2C(C)C)C(c2cccs2)S1", "note": "(stereo not drawn)", "Percent Effect": -8.42}
{"smiles": "O=C(O)C(F)(F)F.c1csc(CN2CCc3ncnc(C4CCOC4)c3CC2)n1", "note": "(stereo not drawn)", "Percent Effect": 8.568}
{"smiles": "CC(C)c1nnc(NC(=O)N(C)Cc2ccc(C(N)=O)cc2)s1", "Percent Effect": 102.8}
{"smiles": "CC(C)OCCS(=O)(=O)NC1CCN(C2CCCC2)C1", "note": "(stereo not drawn)", "Percent Effect": -4.658}
{"smiles": "O=C([C@H]1COC[C@H]2CN(CC3CC3)C[C@H]21)N1CCOCC1", "Percent Effect": 21.74}
{"smiles": "Cc1cc(S(=O)(=O)Nc2cccc(OC(F)F)c2)sc1C(=O)O", "Percent Effect": -5.292}
{"smiles": "CSC(C)(C)CNC(=O)Nc1cccc(-c2nccn2C)c1", "Percent Effect": -14.94}
